High-throughput results: PubChem, National Center for Advancing Translational Sciences (NCATS)
Compounds with a hit are over-represented: about 2.7% of the library has one in this group of screens.
ALOX12 inh: Primary qHTS assay for inhibitors of human arachidonate 12S-lipoxygenase (ALOX12): Round 2. purified 12hLO, xylenol orange hydroperoxide absorbance. Potency, µM (series often up to 108 µM), without a hit: at the top dose activity change, negative = inhibition, most hits filed as inhibitors. AID 1671190, 2021. hit rate 1.1% among 580,000; further: potency means the concentration at half of the fitted maximal effect; on the % scale 0 is the no-effect control and ±100 the full control effect
Target sequence (P18054 whole entry, looked up): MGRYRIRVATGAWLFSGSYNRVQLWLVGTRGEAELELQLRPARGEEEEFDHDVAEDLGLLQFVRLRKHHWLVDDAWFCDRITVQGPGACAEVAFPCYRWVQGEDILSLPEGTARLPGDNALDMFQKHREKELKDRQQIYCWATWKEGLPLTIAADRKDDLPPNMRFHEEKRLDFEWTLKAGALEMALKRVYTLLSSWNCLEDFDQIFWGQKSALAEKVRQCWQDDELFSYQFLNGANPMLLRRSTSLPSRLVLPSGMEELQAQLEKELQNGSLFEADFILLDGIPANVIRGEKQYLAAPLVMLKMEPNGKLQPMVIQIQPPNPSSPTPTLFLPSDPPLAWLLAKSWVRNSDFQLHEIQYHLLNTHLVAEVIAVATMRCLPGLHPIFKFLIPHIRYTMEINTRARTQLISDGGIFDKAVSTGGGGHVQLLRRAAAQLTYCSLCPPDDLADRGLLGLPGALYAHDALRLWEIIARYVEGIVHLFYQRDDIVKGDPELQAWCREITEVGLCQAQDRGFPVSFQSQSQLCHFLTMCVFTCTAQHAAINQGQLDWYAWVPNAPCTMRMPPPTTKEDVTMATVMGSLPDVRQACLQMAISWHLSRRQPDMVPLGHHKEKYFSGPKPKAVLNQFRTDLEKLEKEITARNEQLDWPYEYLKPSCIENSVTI
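Purified human 12hLO at 150 nM in 25 mM Hepes, 0.01% Triton X-100, pH 7.0, preincubated 15 min at room temperature with compound. Reaction started with 40 uM arachidonic acid, 30 min at room temperature. Hydroperoxide measured by Fe-xylenol orange, 573/405 nm absorbance ratio.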
ERG-DNA inh: qHTS for Small Molecule Inhibitors of the ERG Ets/DNA interaction. Transcriptional regulator ERG (Homo sapiens), P11308. fluorescence polarization, His-ERG Ets domain / labelled DNA. Potency, µM (titrated, usually from 76.9 µM), for the others: at the highest dose FP activity, negative = inhibition, actives largely listed as inhibitors. hit rate 0.028% among 370,000; active means well fitted inhibition curve with a large enough effect in the polarisation, with a control signal flat; inconclusive means small, poorly fitted or top-dose-only effect, or effect the other way, or a change in a side signal; inactive means no such curve, though single readings can be large or run the other way; the % refers to the polarisation;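 further: polarization taken with two DNA probes labelled with fluorescein and Texas red; potency means the concentration at half of the fitted maximal effect; % of control where 0% means no effect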
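His-tagged ERG Ets domain (1 uM in the protein solution; 300mM KCl, 50mM Tris-HCl, 1mM EDTA, 1mM DTT, pH 7.5) received compound, then a probe mix of 5 nM fluorescein-DNA and 100nM Texas-615-DNA. Fluorescence polarization was read for both dyes.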
Nrf2 block: Nrf2 qHTS screen for inhibitors; hit rate 2.1% among 360,000; A549 ARE-Fluc reporter, luciferase luminescence, 18-24 h; Potency, µM (titrated, usually from 46 µM), for inactives: at the highest dose activity change, negative = inhibition, usual class: inhibitors; AID 504444, 2011; further: potency means the concentration at half of the fitted maximal effect; on the % scale 0 is the no-effect control and ±100 the full control effect; nearly all actives have a fitted effect of over 60% in size
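A549 ARE_Fluc cells, 5000/well, 5% FBS OPTI-MEM; compounds in dose-response, 18-24 h at 37 °C/5% CO2; CellTiter-Fluor viability read (Ex 405/Em 525), then BugLite luciferase luminescence = Nrf2 activity.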
Nrf2 activator: qHTS of Nrf2 Activators. AREc32 ARE-luciferase reporter (MCF7-derived line), luminescence, 24 h. Potency, µM (series often up to 46.1 µM), for inactives: at the highest dose activation, usual class: activators. hit rate 0.31% among 410,000. AID 624171, 2012; further: potency means the concentration at half of the fitted maximal effect; % of control where 0% means no effect; nearly all actives have a fitted effect of over 65% in size
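Reporter line AREc32 (ARE-Fluc), seeded overnight in OPTI-MEM with 5% FBS; compound pin-transferred, 24 hr at 37 deg C, 5% CO2; luminescent read-out.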
LDHA inh: qHTS assay for inhibitors of human lactate dehydrogenase | L-lactate dehydrogenase A chain (Homo sapiens), P00338 | purified LDHA, NADH/diaphorase-resazurin fluorescence; hits give low values | activity change, % (values are at about 110 or 230 µM) | hit rate 0.15% among 480,000; in the data active means activity change below about -30%; inconclusive means mostly about -25% to -30%;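 further: plate controls were DMSO wells for no effect and wells without enzyme for full effect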
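Enzyme activity of human lactate dehydrogenase 5 (2 nM; 0.06 mM NADH, 0.2 mM pyruvate, 5 min, RT) is measured via a resazurin/diaphorase fluorescence readout of residual NADH.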
A549 viability: Nrf2 qHTS screen for inhibitors: counterscreen for cytotoxicity | Potency, µM (series often up to 46 µM), without a hit: at the highest dose activity change, negative = cytotoxicity, most hits filed as inhibitors | A549 ARE-Fluc cells, CellTiter-Fluor viability, 18-24 h | hit rate 0.16% among 390,000; further: potency means the concentration at half of the fitted maximal effect; on the % scale 0 is the no-effect control and ±100 the full control effect
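A549 ARE-Fluc cells in 5% FBS OPTI-MEM, 5000 cells/well, rested 2 h then exposed to compounds in concentration-response for 18-24 h at 37 °C. Viability by CellTiter-Fluor fluorescence (Ex 405/Em 525) after 30 min; luciferase luminescence (BugLite, 15 min, RT) read afterwards.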
Starred values were filed as active, the others as inactive; u = inconclusive; x = not tested or not shown; ! = a repeat was not active; [ ] = dose if it differs, or a comment. Unless noted, the call rests on the fitted dose curve; in most records, active means well fitted curve in the direction sought with a large enough effect; inconclusive means small, poorly fitted or top-dose-only effect, or another doubt; inactive means no such curve, though single readings can be large; an effect the other way counts as inactive or inconclusive.

SMILES	ALOX12 inh	ERG-DNA inh	Nrf2 block	Nrf2 activator	LDHA inh	A549 viability
CCN1/C(=C\C=C\C2=[N+](CC)c3ccccc3C2(C)C)C(C)(C)c2ccccc21	x	-161%	0.65µM*	-4%	-6	5.2µM*
N[C@@H](Cc1cc(I)c(O)c(I)c1)C(=O)O	0.51µM*!	u	0%	3%	1	-4%
Cc1nccc2c1[nH]c1ccc(Br)cc12	-1%	2%	-7%	5%	-8	-3%
CN1C(=O)c2ccccc2Sc2ccc(NC(=O)NCc3ccc(Cl)cc3)cc21	-22%	-4%	15µM*	0%	-2	-11%
COC(=O)C1=C(c2cccc(OCc3ccccc3)c2)C[C@@H]2CC[C@H]1N2C(=O)NCCOc1ccc(OC)cc1	8%	-7%	15µM*	0%	0	-7%
COC(=O)C1=C(c2ccc(OC(F)(F)F)cc2)C[C@@H]2CC[C@H]1N2C(=O)NCCNC(C)=O	-3%	-3%	3%	0%	-9	9%
CC(Cc1ccc(Cl)cc1)NC(=O)CCCNC(=O)C1CC1 (stereo not drawn)	u	x	x	x	2	x
O=C(CCl)NCNC(=O)CCl	u	x	x	x	11	x
O=Nc1c(O)c2ccccc2c2ccccc12	-4%	11%	23µM*	-3%	20	u
Cc1ncc(C[n+]2csc(CCO)c2C)c(N)n1	u	-1%	15µM*!	0%	-4	u
O=C1NC(=O)[C@]2(Cc3ccccc3N3CCN(c4ccccc4)CC32)C(=O)N1Cc1ccccc1 (stereo partly drawn)	16µM*	0%	-11%	0%	2	-3%
COc1ccc2c3c1OC1C(O)C=CC4C(C2)[N+](C)(C)CCC341 (stereo not drawn)	45µM*	-5%	3%	0%	-72*	-9%
O=C(CN1CC=C(c2ccccc2)CC1)N(C1CCCC1)C1CCS(=O)(=O)C1 (stereo not drawn)	u	x	x	x	-4	x
COc1cccc(C2SCC(=O)Nc3c2c(C)nn3C)c1OC (stereo not drawn)	34%	x	x	x	6	x
N#CC(C#N)=Cc1c[nH]c2ccccc12	u	x	x	x	13	x
CC(C)[C@H]1C(=O)O[C@H](C(C)C)C(=O)N(C)[C@@H](C(C)C)C(=O)O[C@H](C(C)C)C(=O)N(C)[C@@H](C(C)C)C(=O)O[C@H](C(C)C)C(=O)N1C	x	4%	3.7µM*	4%	-10	u
Cc1ccc(CNCCc2ccccc2)s1	-20%	x	x	x	-1	x
COC(=O)C1=C(c2ccc(-c3ccccc3)c(F)c2)C[C@@H]2CC[C@H]1N2C(=O)NCCNC(C)=O	-3%	10%	-20%	3%	-2	0%
COCCNC(=O)[C@H]1CN2CC[C@H]1C[C@@H]2Cn1cc(CN(C)C)nn1	71%[176 µM]	x	x	x	x	x
COc1ccc(-c2cc([C@H]3CN4CC[C@H]3C[C@@H]4CNC(=O)CSCC(=O)O)nc(C)n2)cc1OC	89%	x	x	x	x	x
CC(OC(=O)c1cn(C)c2ccccc12)C(=O)NC(N)=O (stereo not drawn)	25%	x	x	x	-5	x
C=C1C(=O)O[C@@H]2C[C@@H](C)[C@@H]3C=CC(=O)[C@@]3(C)[C@@H](OC(C)=O)[C@H]12	3%	5%	4.1µM*	-3%	-2	9.2µM*
O=Cc1cccc2ccccc12	-26%	x	x	x	69	x
COc1ccc(N2C(=O)/C(=C/c3cccs3)C(=O)NC2=S)cc1	28µM*	u	9%	3%	3	3%
COc1ccc(C(=O)OC2CC[C@@]3(C)C4CCC5[C@]6(O)C[C@H](O)[C@@]7(O)C(CN8CC(C)CCC8[C@@]7(C)O)[C@]6(O)C[C@@]53O[C@]24O)cc1OC (stereo partly drawn)	-1%	x	x	x	x	x
SMILES	ALOX12 inh	ERG-DNA inh	Nrf2 block	Nrf2 activator	LDHA inh	A549 viability
COc1ccc(N2C(=O)NC(=O)/C(=C\c3ccc([N+](=O)[O-])s3)C2=O)cc1	45µM*	161%	-23%	17%	27	-25%
CCCOP(=O)(OCCC)c1nc(-c2ccccc2)oc1NCc1ccccc1	-28%	8%	18µM*	7%	5	u
COC(=O)C1=C(c2ccc(Cl)c(C(F)(F)F)c2)C[C@@H]2CC[C@H]1N2C(=O)NCCOc1ccccc1Cl	x	-4%	23µM*	-3%	2	u
Cc1ccc(NC(=O)Nc2cc3c(cc2N2CCCCC2)n(C)c(=O)n3C)cc1Cl	u	-5%	21µM*	0%	8	-19%
C/C=C/C1(NCCc2ccccc2)CCCCC1	53%	x	x	x	1	x
Cc1ccccc1OCCN=Cc1c(O)n(C)c(=O)n(C)c1=O	-9%	-6%	21µM*	1%	-5	-16%
COc1ccc(N2C(=O)/C(=C/c3ccc(N(C)C)o3)C(=O)NC2=S)cc1	u	39%	0%	3%	3	u
Nc1c(C(=O)NCc2ccco2)c2nc3ccccc3nc2n1Cc1ccc(F)cc1	20%	3%	-16%	18µM*	10	-21%
CCN1C(=O)NC(=O)/C(=C/c2cc(C)n(-c3sc(C)c(C)c3C#N)c2C)C1=O	u	6%	3%	5%	-2	2%
CCOC(=O)C(O)(c1ccc(NC(=S)NC(=O)c2ccc(Cl)cc2Cl)c(C)c1)C(F)(F)F (stereo not drawn)	u	-10%	15µM*	-1%	0	u
COc1cccc(-n2c(/C=C/c3ccc(O)c(O)c3)nc3ccccc3c2=O)c1	32µM*	61%	-8%	17%	19	-2%
CCOc1cccc(CNCCc2c(C)[nH]c3ccc(OC(F)(F)F)cc23)c1O	40µM*	-8%	0%	0%	-2	-1%
O=C(N1CCCCCC1)N1CC1	-2%	5%	6%	0%	-2	-7%
COc1ccc(N2C(=O)/C(=C/C=C/c3ccccc3[N+](=O)[O-])C(=O)NC2=S)cc1	11µM*	2%	0%	4%	-3	-2%
Cc1ccc(N2C(=O)NC(=O)/C(=C\c3cc(C)n(-c4sc5c(c4C#N)CCCC5)c3C)C2=O)cc1	35µM*	8%	-2%	5%	-5	-5%
CCOC(=O)C1=C(NC(=S)NC(=O)c2ccccc2)c2ccccc2CC12CCCC2	20µM*	3%	u	0%	-12	-17%
CN1CCN(C(=O)Cc2c[nH]c3ncc(-c4ccsc4)cc23)CC1	12%[176 µM]	x	x	x	x	x
O=C1NC(=O)N(c2ccccc2)C(=O)/C1=C/c1coc2ccc(O)cc2c1=O	45µM*	24%	-2%	10%	1	-3%
